From PubChem BioAssay
Activity calls are given as the source filed them.

Assays:
[1] = small molecules captured by biotinylated probe aFSTL3 – biochemical, small-molecule microarray, fluorescence 635/667, stem cell growth factor project, primary screen (AID 1064); details: higher = more signal;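 further: measures binding of the biotinylated anti-FSTL3 antibody to printed compounds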
[2] = binders from COS7 lysate, DM2A8 probe, primary screen, torsin A project, cell lysate, small-molecule microarray, fluorescence 635/667 (AID 1065); details: higher = more signal, COS7 lysate expressing mutant human TOR1A
[3] = small molecules captured by biotinylated probe aFGF2 – biochemical, small-molecule microarray, fluorescence 635/667, stem cell growth factor project, primary screen (AID 1067); details: higher = more signal;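 further: measures binding of biotinylated aFGF2 protein to printed compounds on slides; z-score merges feature fluorescence and signal-to-noise across triplicate slides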
[4] = small molecules captured by biotinylated probe aFGF10 – biochemical, small-molecule microarray, fluorescence 635/667, stem cell growth factor project, primary screen (AID 1071); details: higher = more signal;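 further: score merges 667 nm spot intensity and signal to noise from triplicate slides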
[5] = target: Neurogenic locus notch homolog protein 2 (Homo sapiens) (UniProt Q04721); assay: small molecules binding Notch2 protein – biochemical, small-molecule microarray, 635 nm fluorescence, stem cell growth factors, primary screen (AID 1073); details: higher = more signal
[6] = target: Pro-neuregulin-1, membrane-bound isoform (Homo sapiens) (UniProt Q02297); assay: small molecules binding neuregulin-1 protein – biochemical, small-molecule microarray, fluorescence 635/667, psychiatric disease protein project, primary screen (AID 1075); details: NRG1 binding, 635 nm fluorescence, higher = more signal;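 further: score combines 667 nm spot fluorescence with signal to noise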
Sequence of Pro-neuregulin-1, membrane-bound isoform (Homo sapiens) (Q02297 whole entry, looked up, the tested form may be a part, canonical isoform): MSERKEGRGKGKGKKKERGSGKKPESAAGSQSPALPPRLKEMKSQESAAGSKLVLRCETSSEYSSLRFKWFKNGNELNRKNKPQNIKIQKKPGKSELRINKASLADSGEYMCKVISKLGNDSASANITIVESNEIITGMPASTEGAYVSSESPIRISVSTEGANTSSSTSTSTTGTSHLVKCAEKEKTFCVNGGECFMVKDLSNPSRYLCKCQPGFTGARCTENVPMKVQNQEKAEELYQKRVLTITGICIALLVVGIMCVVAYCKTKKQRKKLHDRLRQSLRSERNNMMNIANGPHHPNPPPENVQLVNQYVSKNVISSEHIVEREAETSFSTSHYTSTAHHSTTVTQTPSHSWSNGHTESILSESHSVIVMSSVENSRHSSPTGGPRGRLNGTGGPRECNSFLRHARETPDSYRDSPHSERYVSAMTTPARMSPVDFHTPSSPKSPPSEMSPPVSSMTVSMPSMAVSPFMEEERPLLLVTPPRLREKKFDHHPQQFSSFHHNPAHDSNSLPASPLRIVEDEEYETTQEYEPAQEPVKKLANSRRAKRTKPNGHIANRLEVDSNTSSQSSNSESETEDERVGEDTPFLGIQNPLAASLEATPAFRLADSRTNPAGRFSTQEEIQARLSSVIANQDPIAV

[7] = system: Neuregulin-1 EGF-like domain; assay: small molecules binding NRG1 EGF domain – biochemical, small-molecule microarray, 635 nm fluorescence, primary screen (AID 1081); details: higher = more signal;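 further: binding of the protein to compounds printed on small-molecule microarray slides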
[8] = FRG1 expression reporter modulators in myotubes – cell-based, C2C12 myotubes, firefly/Renilla luciferase, luminescence, FRG1 inhibition for FSHD, primary screen (AID 1084); details: FRG1 promoter luciferase, higher = more signal, called active from +8 up or from −8 down
[9] = small molecules captured by biotinylated probe aFST – biochemical, small-molecule microarray, fluorescence 635/667, stem cell growth factor project, primary screen (AID 1086); details: higher = more signal;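 further: score merges 667 nm fluorescence with signal-to-noise of each printed compound spot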
[10] = binders of probe aHhip on microarray, primary screen, stem cell growth factor project, biochemical, small-molecule microarray, fluorescence 635/667 (AID 1087); details: higher = more signal;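 further: score merges spot fluorescence at 667nm with spot signal to noise ratio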
[11] = system: PRMT1 (protein arginine N-methyltransferase 1); assay: small molecules binding arginine methyltransferase PRMT1 – biochemical, small-molecule microarray, 635 nm fluorescence, primary screen (AID 1088); details: higher = more signal;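 further: binding of Prmt1 protein to compounds spotted on small-molecule microarray slides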
[12] = growth effects on S. cerevisiae YJM789 – YJM789 clinical isolate, OD600, 24 h, basal, primary screen (AID 1089); details: higher = more signal, called active from +8 up or from −8 down;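 further: growth of clinical yeast isolate S. cerevisiae YJM 789 seeded 1000 cells per well; test concentration not given here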
[13] = S. pombe growth modifiers, basal conditions – strain 972, OD600, 24 h, no modulator, primary screen (AID 1090);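 further: basal condition with compound alone and no growth modifier present; test concentration not given here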; details: S. pombe 972 growth, higher = more signal, called active from +8 up or from −8 down
[14] = budding yeast growth modifiers under rapamycin – strain BY4716, OD600, 96 h, primary screen (AID 1091); further: test concentration not given here; details: S. cerevisiae BY4716 + rapamycin, higher = more signal, called active from +8 up or from −8 down
[15] = target: Torsin-1A-interacting protein 2 (Homo sapiens) (UniProt Q8NFQ8); assay: small molecules binding lysate-expressed LULL1 – cell lysate, human LULL1 lysate, 635/667 nm fluorescence, primary screen (AID 1092); details: small-molecule microarray, hLULL1 lysate binding, 635 nm fluorescence; higher = more signal;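 further: probe is lysate of COS7 cells overexpressing human LULL1; score merges per-feature 667 nm fluorescence with signal-to-noise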
Sequence of Torsin-1A-interacting protein 2 (Homo sapiens) (Q8NFQ8 whole entry, looked up): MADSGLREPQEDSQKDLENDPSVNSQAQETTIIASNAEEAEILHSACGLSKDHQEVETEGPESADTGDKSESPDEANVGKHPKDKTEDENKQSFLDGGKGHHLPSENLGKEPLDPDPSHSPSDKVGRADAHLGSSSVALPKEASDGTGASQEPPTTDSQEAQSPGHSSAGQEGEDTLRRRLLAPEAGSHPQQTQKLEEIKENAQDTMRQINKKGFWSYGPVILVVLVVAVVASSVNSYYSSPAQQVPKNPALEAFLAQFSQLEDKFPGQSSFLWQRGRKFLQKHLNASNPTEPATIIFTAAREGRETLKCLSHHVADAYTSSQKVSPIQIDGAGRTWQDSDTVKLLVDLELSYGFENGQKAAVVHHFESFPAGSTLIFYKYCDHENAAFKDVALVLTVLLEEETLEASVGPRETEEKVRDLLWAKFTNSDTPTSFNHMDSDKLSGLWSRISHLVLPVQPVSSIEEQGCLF

[16] = optical density change of DRC41 E. coli – strain DRC41, OD650, 24 h, E. coli filamentation project, primary screen (AID 1093);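 further: MC1000 strain lacking acrAB efflux and sulA so SOS filamentation is blocked; test concentration not given here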; details: E. coli DRC41 growth, higher = more signal, called active from +8 up or from −8 down
[17] = probe aLefty2 binding to arrayed compounds – biochemical, biotinylated probe, 635/667 nm fluorescence, primary screen (AID 1094); details: small-molecule microarray, higher = more signal;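 further: score merges spot fluorescence near 667 nm with spot signal-to-noise ratio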
[18] = system: Noggin (protein binding on small-molecule microarray); assay: small molecules binding Noggin protein – biochemical, 635/667 nm fluorescence, primary screen (AID 1095); details: 635 nm fluorescence, higher = more signal;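 further: score merges 667 nm feature fluorescence with signal to noise over triplicate slides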
[19] = target: Neurogenic locus notch homolog protein 3 (Homo sapiens) (UniProt Q9UM47); assay: small molecules binding NOTCH3 protein – biochemical, 635/667 nm fluorescence, primary screen (AID 1096); details: small-molecule microarray, 635 nm fluorescence, higher = more signal
Sequence of Neurogenic locus notch homolog protein 3 (Homo sapiens) (Q9UM47 whole entry, looked up): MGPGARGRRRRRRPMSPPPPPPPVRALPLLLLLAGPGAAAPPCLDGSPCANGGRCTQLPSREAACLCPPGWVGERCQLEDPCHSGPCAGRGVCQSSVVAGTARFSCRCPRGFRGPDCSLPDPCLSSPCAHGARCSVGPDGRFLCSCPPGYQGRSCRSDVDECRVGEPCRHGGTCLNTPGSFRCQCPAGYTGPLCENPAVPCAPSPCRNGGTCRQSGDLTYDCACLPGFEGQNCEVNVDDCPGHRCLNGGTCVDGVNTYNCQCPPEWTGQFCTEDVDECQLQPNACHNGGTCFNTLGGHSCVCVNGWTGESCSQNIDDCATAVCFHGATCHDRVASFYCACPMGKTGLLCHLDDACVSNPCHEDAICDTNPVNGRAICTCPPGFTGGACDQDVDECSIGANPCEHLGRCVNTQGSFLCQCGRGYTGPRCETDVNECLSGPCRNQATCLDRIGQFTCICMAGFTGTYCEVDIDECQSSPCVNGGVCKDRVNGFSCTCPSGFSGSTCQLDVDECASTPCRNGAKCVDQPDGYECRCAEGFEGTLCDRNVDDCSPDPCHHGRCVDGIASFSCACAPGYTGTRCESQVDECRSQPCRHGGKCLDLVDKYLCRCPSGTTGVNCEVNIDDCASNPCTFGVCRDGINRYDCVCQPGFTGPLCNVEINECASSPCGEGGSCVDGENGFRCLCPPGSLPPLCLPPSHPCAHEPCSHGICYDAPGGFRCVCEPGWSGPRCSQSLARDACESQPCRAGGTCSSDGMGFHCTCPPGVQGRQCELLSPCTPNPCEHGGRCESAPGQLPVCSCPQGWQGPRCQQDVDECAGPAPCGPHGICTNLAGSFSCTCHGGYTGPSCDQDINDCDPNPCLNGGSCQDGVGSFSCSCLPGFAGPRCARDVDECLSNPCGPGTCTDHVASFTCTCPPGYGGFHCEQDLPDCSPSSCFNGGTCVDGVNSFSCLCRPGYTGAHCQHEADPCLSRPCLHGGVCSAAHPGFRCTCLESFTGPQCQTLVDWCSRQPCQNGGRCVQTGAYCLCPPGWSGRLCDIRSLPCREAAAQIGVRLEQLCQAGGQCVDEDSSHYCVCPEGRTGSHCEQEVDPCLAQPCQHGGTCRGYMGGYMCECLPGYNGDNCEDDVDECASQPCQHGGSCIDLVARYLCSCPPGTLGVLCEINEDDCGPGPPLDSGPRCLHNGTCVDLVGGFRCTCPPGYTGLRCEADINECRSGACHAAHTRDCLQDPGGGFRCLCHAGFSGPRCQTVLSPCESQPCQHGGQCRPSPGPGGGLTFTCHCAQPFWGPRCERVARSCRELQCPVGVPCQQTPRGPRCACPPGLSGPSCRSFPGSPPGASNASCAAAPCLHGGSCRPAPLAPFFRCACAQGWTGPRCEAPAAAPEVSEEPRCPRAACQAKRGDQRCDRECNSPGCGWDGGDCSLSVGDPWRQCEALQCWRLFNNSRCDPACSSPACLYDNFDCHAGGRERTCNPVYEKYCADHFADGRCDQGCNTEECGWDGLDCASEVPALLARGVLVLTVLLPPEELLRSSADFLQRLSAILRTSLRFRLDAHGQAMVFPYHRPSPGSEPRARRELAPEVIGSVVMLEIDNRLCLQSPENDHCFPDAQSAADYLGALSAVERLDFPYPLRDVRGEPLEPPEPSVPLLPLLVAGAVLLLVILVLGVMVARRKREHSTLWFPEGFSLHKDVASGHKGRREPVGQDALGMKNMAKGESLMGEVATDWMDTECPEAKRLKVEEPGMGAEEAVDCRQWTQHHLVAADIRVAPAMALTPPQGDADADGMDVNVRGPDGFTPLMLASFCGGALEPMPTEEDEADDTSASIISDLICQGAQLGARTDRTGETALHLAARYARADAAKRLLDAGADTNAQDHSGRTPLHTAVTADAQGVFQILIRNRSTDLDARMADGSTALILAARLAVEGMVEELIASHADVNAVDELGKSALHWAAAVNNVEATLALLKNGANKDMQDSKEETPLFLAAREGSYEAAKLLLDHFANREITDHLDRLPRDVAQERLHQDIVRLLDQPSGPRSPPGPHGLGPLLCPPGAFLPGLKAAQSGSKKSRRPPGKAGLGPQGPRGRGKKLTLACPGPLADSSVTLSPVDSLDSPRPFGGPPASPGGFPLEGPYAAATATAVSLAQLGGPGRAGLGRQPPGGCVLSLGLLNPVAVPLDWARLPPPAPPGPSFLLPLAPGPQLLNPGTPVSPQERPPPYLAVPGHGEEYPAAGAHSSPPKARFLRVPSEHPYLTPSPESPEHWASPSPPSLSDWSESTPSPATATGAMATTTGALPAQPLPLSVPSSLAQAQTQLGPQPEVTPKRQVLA

[20] = probe aEGFR binding to arrayed compounds – biochemical, biotinylated probe, 635/667 nm fluorescence, primary screen (AID 1097); details: small-molecule microarray, higher = more signal;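 further: probe is a biotinylated anti-EGFR antibody binding compounds printed on slides; score combines fluorescence near 667 nm and signal to noise of each spot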

Row | Structure (SMILES) | composite z-score [1] | composite z-score [2] | composite z-score [3] | composite z-score [4] | composite z-score [5] | composite z-score [6] | composite z-score [7] | z-score [8] | composite z-score [9] | composite z-score [10] | composite z-score [11] | z-score [12] | z-score [13] | z-score [14] | composite z-score [15] | z-score [16] | composite z-score [17] | composite z-score [18] | composite z-score [19] | composite z-score [20]
1 | CCCNC(=O)[C@@]1(C)c2ccccc2C(=O)N(Cc2cc(F)cc(C(F)(F)F)c2)[C@H]1c1ccc(CO)cc1 | 0.343 | 1.04 | -0.0901 | -0.104 | -0.639 | 0.27 | 0.146 | -0.92 (inactive) | -0.282 | -0.181 | 0.136 | -1.34 (inactive) | -0.974 (inactive) | -1.24 (inactive) | 2.08 | 0.423 (inactive) | -0.174 | 0.0391 | -0.131 | -0.194
2 | Oc1ccc2cc[n+](Cc3cccc(OC(F)(F)F)c3)cc2c1 | -0.446 | 1.77 | -0.0841 | -0.0974 | 0.0892 | -0.322 | 0.921 | 0.498 (inactive) | 0.191 | 0.0749 | 0.488 | 0.573 (inactive) | 0.439 (inactive) | 4.58 (inactive) | 1.65 | 0.713 (inactive) | -0.0541 | 1.26 | 0.646 | -0.0177
3 | COc1ccc([Si](C)(C)[C@@H]2[C@@H](CC(=O)N3Cc4ccccc4C[C@H]3CO)O[C@]3(C(=O)N(Cc4cccc(N5C(=O)COc6ccccc65)c4)c4ccccc43)[C@H]2C)cc1 | -0.562 | 0.608 | -0.1 | 0.41 | 0.244 | 1.57 | 0.725 | -2.29 (inactive) | 0.0559 | -0.451 | 1.49 | -1.38 (inactive) | 0.553 (inactive) | 3.67 (inactive) | 1.25 | 2.33 (inactive) | -0.15 | 0.812 | 1.14 | -0.0981
4 | C=C(COC)/C(=C/C[C@H](OC(C)=O)c1ccccc1OCCO)c1cnc2ccccc2c1 | -0.419 | -0.288 | -0.0366 | 1.08 | 1.33 | 1.19 | 1.13 | -0.267 (inactive) | 0.101 | 0.142 | 0.826 | -0.837 (inactive) | 0.14 (inactive) | 1.29 (inactive) | 1.76 | 0.223 (inactive) | -0.171 | 0.556 | 0.76 | 0.436
5 | COc1cc2c(cc1O)C(c1ccc(CN3CCCC3)cc1)N(Cc1sc3ccccc3c1Cl)CC2 (stereo not given) | 0.719 | -0.002 | -0.0687 | 0.156 | 0.805 | 0.072 | 1.17 | 0.0314 (inactive) | 1.38 | -0.214 | 1.13 | -1.43 (inactive) | -17.7 (active) | -1.1 (inactive) | 1.93 | 0.504 (inactive) | 0.157 | 0.369 | 0.202 | 0.0475
6 | O=C1OCCC/C=C\[C@H]2OC34C=CCN(CCN5CCOCC5)C(=O)[C@H]3N(CCO)C(=O)[C@@H]4C12 (stereo not given in full) | -0.163 | -0.435 | -0.154 | -0.313 | -1.12 | -0.501 | 0.843 | 0.808 (inactive) | -0.382 | -0.137 | -0.833 | 0.14 (inactive) | 0.774 (inactive) | -0.131 (inactive) | -0.534 | 1 (inactive) | -0.18 | -0.915 | -1.23 | -0.244
7 | C=C(/C(=C/C[C@@H](OC(=O)c1ccncc1)c1ccc(CO)o1)c1cc(C(=O)OC)ccc1OC)C(C)C | -0.441 | 1.46 | -0.0226 | 0.901 | 0.974 | 1.15 | 0.954 | -1.13 (inactive) | 0.377 | 0.0373 | 1.53 | 0.523 (inactive) | -1.28 (inactive) | -0.414 (inactive) | 2.47 | 0.481 (inactive) | -0.129 | 0.855 | 1.03 | 0.0073
8 | O=C1OCC=C[C@H]2OC34C=CCN(c5ccc6ccccc6c5)C(=O)[C@H]3N(CCO)C(=O)[C@@H]4[C@@H]12 (stereo not given in full) | 0.982 | -2.22 | -0.166 | -0.361 | -1.4 | 1.7 | 1.39 | 1.18 (inactive) | -0.127 | -0.27 | 0.491 | 0.689 (inactive) | 0.0739 (inactive) | -0.409 (inactive) | 0.951 | -0.746 (inactive) | -0.0841 | -1.58 | -0.127 | -0.281
9 | CCCNC(=O)[C@@]1(C)c2ccccc2C(=O)N(C(C)C)[C@H]1c1ccc(CO)cc1 | 1.01 | -0.214 | -0.0704 | -0.425 | -0.963 | 0.447 | 1.3 | -0.51 (inactive) | -0.35 | -0.226 | -0.535 | -0.141 (inactive) | -0.712 (inactive) | -0.397 (inactive) | 2.75 | -1.2 (inactive) | 0.0692 | -0.827 | -1.05 | -0.174
10 | CO[C@H]1O[C@H](CO)[C@@H](OC(=O)Nc2ccc(C(F)(F)F)cc2)[C@H](OC(=O)Nc2ccccc2)[C@@H]1OC(=O)Nc1ccccc1 | -0.181 | -0.0087 | 0.113 | 0.392 | 1.29 | 0.781 | 0.879 | 5.33 (inactive) | 0.234 | -0.188 | 1.54 | 0.0975 (inactive) | 0.252 (inactive) | 0.168 (inactive) | 3.11 | -0.142 (inactive) | -0.0657 | 1.24 | 0.968 | -0.289
